Source: PubChem (The Scripps Research Institute Molecular Screening Center)
LYPLA1 inh = LYPLA1 (human) inhibition in PME1 counter-screen; 0.16% of 320,000 active; recombinant LYPLA1, FP-Rh probe fluorescence polarization; inhibition, % at 5.9 µM;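 active = inhibition above the mean of all tested compounds plus 3 SD, set per campaign, cut at about 14% in these data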;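 also: inhibitors block serine hydrolase probe labeling of LYPLA1 so polarization falls; 0% = enzyme with DMSO and 100% = wells lacking LYPLA1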
Fam108B inh = counter-screen for RBBP9 inhibitors: inhibitors of mouse Fam108B; recombinant Fam108B, FP-Rh probe fluorescence polarization; inhibition, % at 9.51 µM; 0.33% of 300,000 active;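 active = inhibition above the screen mean inhibition plus 3 SD, computed separately per campaign, cut at about 18% in these data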;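 also: inhibitors lower polarization as less probe binds the enzyme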
PAD4 inh = blocks human protein arginine deiminase 4; recombinant PAD4, RCA probe fluorescence polarization; inhibition, % at 6.36 µM; 0.41% of 330,000 active; AID 485272;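 active = percent inhibition above a cutoff equal to the mean of all tested compounds plus 3 SD, cut at about 15% in these data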;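 also: 0% = PAD4 with RCA probe and DMSO and 100% = probe without PAD4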
PME-1 inh = PME-1 (human) inhibition. Q9Y570. recombinant PME-1, FP-Rh probe fluorescence polarization. inhibition, % at 5.9 µM. 0.53% of 320,000 active. AID 2130;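 active = inhibition above the campaign mean of all compounds plus 3 SD, cut at about 26% in these data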;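 also: competitive labeling of PME-1 active site by serine hydrolase directed probe; 0% = PME-1 with DMSO and 100% = wells lacking PME-1 enzyme; inhibitors block probe labeling so polarization falls and inhibition rises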
LYPLA2 counter = counter-screen for PME1 inhibitors: inhibitors of human LYPLA2; O95372; recombinant LYPLA2, FP-Rh probe fluorescence polarization; inhibition, % at 5.9 µM; 0.38% of 320,000 active; AID 2177;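 active = inhibition above the screen-wide mean plus 3 SD, limit set per campaign, cut at about 26% in these data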;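 also: 0% = LYPLA2 with DMSO and 100% = wells lacking LYPLA2 enzyme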
Target sequence (O95372 whole entry, looked up): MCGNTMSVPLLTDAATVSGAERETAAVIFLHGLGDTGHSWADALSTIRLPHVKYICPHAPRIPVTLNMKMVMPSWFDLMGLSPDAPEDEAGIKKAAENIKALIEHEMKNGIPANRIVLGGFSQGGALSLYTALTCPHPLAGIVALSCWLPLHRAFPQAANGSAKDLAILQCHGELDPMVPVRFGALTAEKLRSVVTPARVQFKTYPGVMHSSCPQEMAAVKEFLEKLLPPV
GSTO1 inh = GSTO1 inhibition, counter-screen for RBBP9 inhibitors. P78417. inhibition, % at 5.96 µM. recombinant GSTO1, activity-based probe fluorescence polarization. 1.1% of 300,000 active;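 active = inhibition above the campaign mean inhibition plus 3 SD, cut at about 35% in these data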;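 also: 0% = GSTO1-1 with DMSO and 100% = wells lacking GSTO1-1 enzyme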
Target sequence (P78417 whole entry, looked up): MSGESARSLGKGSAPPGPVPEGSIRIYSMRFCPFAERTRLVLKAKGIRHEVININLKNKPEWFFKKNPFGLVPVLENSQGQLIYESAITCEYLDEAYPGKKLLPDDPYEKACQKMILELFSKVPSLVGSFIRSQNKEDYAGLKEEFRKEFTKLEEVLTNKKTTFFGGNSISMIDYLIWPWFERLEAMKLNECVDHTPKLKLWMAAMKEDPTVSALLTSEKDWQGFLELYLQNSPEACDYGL
* = called active by the depositor; · = no result given. In the library only some 1.7% were active in any assay of this set; here they are far more common.

SMILES	LYPLA1 inh	Fam108B inh	PAD4 inh	PME-1 inh	LYPLA2 counter	GSTO1 inh
CC(C)NS(=O)(=O)c1ccc(CCC(=O)N2CCC(C(N)=O)CC2)cc1	2	1	3	2	5	-10
Cc1cc(C)c2[nH]c(O)c(N=NC(=O)c3cc4c(s3)CCCC4)c2c1	2	0	3	26*	-3	0
CCC1=NN(C(=O)CCc2ccccc2O)C(O)(C(F)(F)F)C1 (centres undefined)	-2	0	-1	-1	-4	3
CCc1cccc(NS(=O)(=O)c2ccc3c(c2)NC(=O)CO3)c1	2	3	-2	6	3	37*
CCc1nnc(NC(=O)CSc2nc3c(c(=O)n2CC)SC(C)C3)s1 (centres undefined)	-1	-2	-3	7	-2	35*
CN(C)S(=O)(=O)c1cccc(COC(=O)CN2C(=O)NC3(CCCC3)C2=O)c1	3	3	-1	3	8	4
COC(=O)[C@@H]1C[C@@]2(O)[C@@H](O)[C@@H](O)[C@@H](O)C[C@H]2N1Cc1cc(OC)cc(OC)c1	-3	-2	0	-1	0	-3
CC(C)=CCc1cc2c(=O)c3c(O)c4c(cc3oc2c(O)c1O)OC(C)C4(C)C (centres undefined)	-29	-2	0	30*	-37	13
COC(=O)c1ccccc1C(=O)c1ccc2c(c1)NC(=O)CO2	2	3	0	39*	5	-5
Cc1ccc2c(c1)C1C=CCC1C(C(=O)O)N2 (centres undefined)	-8	46*	7	14	5	54*
Cc1c(NC(=O)CN2C(=O)NC(C)(c3ccccc3)C2=O)c(=O)n(-c2ccccc2)n1C (centres undefined)	0	-5	-1	9	0	0
CC1(C)CC(=O)C2=C(C1)OC(N)=C(C#N)C2C#Cc1ccccc1 (centres undefined)	2	1	3	1	4	35*
C=CCSC1=N/C(=C\c2cc(OCC)c(OC(C)=O)c([N+](=O)[O-])c2)C(=O)S1	9	12	0	64*	6	21
O=C(O)COc1ccc(Br)cc1C(c1c(C(=O)O)[nH]c2ccccc12)c1c(C(=O)O)[nH]c2ccccc12	1	7	3	0	3	55*
Cn1nc(C(=O)Nc2ccc3c(c2)OCCO3)cc1C(=O)O	-2	2	-4	4	3	2
Cc1cc2nnc(SCC(=O)NCc3ccco3)n2c2ccccc12	-1	2	-1	0	1	4
O=C(NNc1c2ccccc2nc2ccccc12)c1ccc(O)cc1	-1	8	-2	49*	1	-6
CC1=CC(C)(C)Nc2ccc(OC(=O)C(Cc3ccccc3)N3C(=O)c4ccccc4C3=O)cc21 (centres undefined)	-5	7	-4	2	-3	-1
COc1ccc2cc(C3(C)NC(=O)N(CC(=O)Nc4c(C)n(C)n(-c5ccccc5)c4=O)C3=O)ccc2c1 (centres undefined)	-2	-4	-4	-4	3	-1
CCC/C(C)=N/NC(=O)c1ccccc1O	-2	-3	-1	-10	-4	2
COc1ccc(-c2c(-c3ccc(C#N)cc3)oc(=O)c3cc(OC)c(OC)cc23)cc1	·	·	-5	·	·	·
Cc1ccc(S(=O)(=O)Nc2c(Cl)c(Cl)c(O)c3ccccc23)cc1	2	6	-17	2	4	77*
Cc1ccc(-c2c(C(=O)N/N=C/c3c[nH]c4ccccc34)nnn2-c2nonc2N)cc1	-8	8	2	27*	7	2
O=C(Nc1ccc2c(c1)CCCN2C(=O)c1ccco1)c1cc([N+](=O)[O-])ccc1Cl	-4	1	3	-5	-7	5
CN(C)CCSc1nc2cc(S(=O)(=O)N3CCCCC3)ccc2o1	·	·	-3	·	·	·
SMILES	LYPLA1 inh	Fam108B inh	PAD4 inh	PME-1 inh	LYPLA2 counter	GSTO1 inh
O=C(CSc1ccc2ccccc2c1)NCCc1ccc(O)c(O)c1	2	-1	-1	4	4	52*
Cc1ccc(CNC(=O)/C(C#N)=C\c2ccc(N(C)C)cc2)cc1	-2	8	12	27*	7	18
Cc1c(Br)ccc(NC(=O)c2ccccc2[N+](=O)[O-])c1C	-2	-1	-2	3	7	1
CC(C)(C)n1nnnc1C(c1cccs1)N(Cc1cccnc1)Cc1ccco1 (centres undefined)	-3	-1	9	30*	1	3
Clc1cccc(Nc2nc(-c3cccnc3)cs2)c1	5	6	-2	14	7	-4
Cc1ccc(C(=O)NNc2nc3ccccc3nc2C(F)(F)F)cc1	0	-3	-3	-2	3	4
COc1ccc(OC)c(NC(=O)Nc2nnc(N3CCC(C)CC3)s2)c1	-4	2	-2	29*	-11	3
O=C1COc2ccc(C(=O)COC(=O)c3ccccc3F)cc2N1	·	·	-5	·	·	·
O=C(COC(=O)c1cc([N+](=O)[O-])ccc1NCCO)c1ccc(Cl)cc1	-1	-7	-4	3	8	9
O=C(c1cccc(S(=O)(=O)NCc2ccccc2)c1)N1CCN(Cc2ccccc2)CC1	3	-5	2	7	2	-2
CN(C)C(=O)c1ccc2c(c1[N+](=O)[O-])C(=O)c1ccccc1C2=O	5	2	-2	3	14	36*
CC(C)(C)c1ccc(NC(=O)C2=CC=CN3CCS(=O)(=O)N=C23)cc1	0	·	4	55*	2	·
COc1ccc(-c2cc(C(=O)N3CCN(C(=O)c4ccccc4F)CC3)[nH]n2)cc1	6	0	-4	30*	10	-5
CCOc1ccc(N(C)c2ccc(/C=C3/SC(=S)NC3=O)cc2)cc1	-10	3	-28	-6	-4	-1
Cc1ccc(CNC(=O)COc2ccc(C(=O)c3ccc(F)cc3)cc2)cc1	-1	1	6	-9	1	56*
COc1ccc(NC(=O)c2ccc(Br)o2)c([N+](=O)[O-])c1	-1	-1	-2	-8	-2	6
COc1ccc(/C=C2\Sc3ccc(C(=O)N4CCN(Cc5ccccc5)CC4)cc3N(C)C2=O)cc1OC	-2	-2	4	42*	6	-80
O=C(c1sc2ccccc2c1Cl)N1CCN(c2ccc(F)cc2)CC1	3	2	-1	7	9	-7
CCOC(=O)c1sc(Nc2nc3cc4c(cc3s2)OCO4)cc1C	-11	4	-2	61*	0	-3
CC1(C)CC(O)CC(C)(C)N1CC(O)COCCOc1ccc(Br)cc1 (centres undefined)	-2	-1	2	-9	-7	35*
O=[N+]([O-])c1ccc(-[n+]2ccc3ccccc3c2)c([N+](=O)[O-])c1	-5	1	-3	-1	2	12
CC(=O)c1cccc(OCCCOc2cccc3cccnc23)c1	-1	-2	-3	6	-1	-1
